# Sampled rows, rich in hits. Any-hit rate of the full collection: about 19%.
# TDP1 cell noCPT – qHTS for Inhibitors of human tyrosyl-DNA phosphodiesterase 1 (TDP1): qHTS in cells in absence of CPT; hit rate 15% among 420,000; Potency, µM (series often up to 46.2 µM), for inactives: at the highest dose activity change, negative = growth inhibition, hits mostly inhibitors; DT40 Tdp1-/- hTDP1 cells, no CPT, ATP luminescence, 48 h; also: potency is read from the fitted curve at half-maximal effect; % is scaled to controls: 0 for no effect and ±100 for the full control effect; nearly all actives have a fitted effect of over 55% in size
#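 Chicken DT40 Tdp1-/- cells stably complemented with human TDP1 were seeded at 400 cells/well with DMSO in place of 20 nM camptothecin. After compound pinning, cells grew at least 48 hr at 37 °C; viability read by CellTiter-Glo luminescence.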
# DT40 TDP1 CPT – growth inhibition of DT40 Tdp1-/-;hTDP1 cells with camptothecin (screen for TDP1 inhibitors). chicken DT40 Tdp1-/-;hTDP1 cells + 20 nM CPT, ATP luminescence, 48 h. Potency, µM (series often up to 46.2 µM), for the others: at the top dose activity change, negative = growth inhibition, most hits filed as inhibitors. hit rate 12% among 420,000; also: potency is read from the fitted curve at half-maximal effect; % is scaled to controls: 0 for no effect and ±100 for the full control effect; nearly all actives have a fitted effect of over 55% in size
#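 Chicken DT40 Tdp1-/- cells stably complemented with human TDP1 were seeded at 400 cells/well in medium containing 20 nM camptothecin, exposed to pin-transferred compounds, and grown at 37 °C for at least 48 hr. Viability was read as ATP luminescence.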
# TGFb inhibitor – blocks TGF-b signaling; HepG2 CAGA-GFP TGF-b/SMAD3 reporter, GFP fluorescence, 18 h; TGF-beta stimulated, 500 pg/mL final; Potency, µM (doses to about 46.1 µM), for the others: at the highest dose activity, negative = inhibition, most hits filed as inhibitors; hit rate 1.2% among 410,000; AID 588855; also: potency is read from the fitted curve at half-maximal effect; % is scaled to controls: 0 for no effect and ±100 for the full control effect; nearly all actives have a fitted effect of over 65% in size
#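 HEPG2 CAGA-GFP reporter cells (1000/well, DMEM with 1% FBS) received compounds, then recombinant TGF-beta at 500 pg/mL final for 18 hours at 37 degrees C. Per-cell GFP summed per well was normalised to unstimulated and stimulated DMSO controls before curve fitting.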
# HepG2 tox – HepG2 cytotoxicity, counter-screen for TGF-b inhibitors | HepG2 CAGA-GFP viability, ATP luminescence, 18 h | Potency, µM (doses to about 46.1 µM), inactives show top-dose activity change, negative = cytotoxicity, usual class: cytotoxic | hit rate 0.76% among 410,000 | AID 588856; also: potency is read from the fitted curve at half-maximal effect
#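 HepG2 CAGA-GFP cells (1000/well, DMEM with 1% FBS) received compound, then TGF-beta at 500 pg/mL final, and were incubated 18 hours at 37 degrees C. Viability was read by CellTiter-Glo luminescence. Media-only wells were set as complete cell-killing and DMSO as no toxicity.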
# IL-1B inflam inh – blocks inflammasome-driven IL-1 beta release | AID 743279 | hit rate 4.7% among 360,000 | activity change, % at 57.5 µM | THP-1 LPS/ATP IL-1B secretion, AlphaLISA, 16 h; stronger effect = lower value; in the data active = activity change below about -50%; inconclusive = mostly about -30% to -49%; also: % is scaled to controls: 0 for no effect and ±100 for the full control effect
#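 Secreted IL-1B measured by AlphaLISA bead assay after 16 h compound exposure of THP-1 cells; compounds (final up to 57.5 uM) added 1 h before LPS (250 ng/mL) and ATP (1.25 mM) stimulation; lower signal means less secretion.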
# TDP1 inh – TDP1 (human) enzyme inhibition. Q9NUW8. recombinant TDP1, AlphaScreen DNA substrate cleavage. Potency, µM (doses to about 130 µM), for the others: at the highest dose activity change, negative = inhibition, actives largely listed as inhibitors. hit rate 0.28% among 350,000; also: potency is read from the fitted curve at half-maximal effect; % is scaled to controls: 0 for no effect and ±100 for the full control effect; nearly all actives have a fitted effect of over 40% in size
# Target sequence (Q9NUW8 whole entry, looked up): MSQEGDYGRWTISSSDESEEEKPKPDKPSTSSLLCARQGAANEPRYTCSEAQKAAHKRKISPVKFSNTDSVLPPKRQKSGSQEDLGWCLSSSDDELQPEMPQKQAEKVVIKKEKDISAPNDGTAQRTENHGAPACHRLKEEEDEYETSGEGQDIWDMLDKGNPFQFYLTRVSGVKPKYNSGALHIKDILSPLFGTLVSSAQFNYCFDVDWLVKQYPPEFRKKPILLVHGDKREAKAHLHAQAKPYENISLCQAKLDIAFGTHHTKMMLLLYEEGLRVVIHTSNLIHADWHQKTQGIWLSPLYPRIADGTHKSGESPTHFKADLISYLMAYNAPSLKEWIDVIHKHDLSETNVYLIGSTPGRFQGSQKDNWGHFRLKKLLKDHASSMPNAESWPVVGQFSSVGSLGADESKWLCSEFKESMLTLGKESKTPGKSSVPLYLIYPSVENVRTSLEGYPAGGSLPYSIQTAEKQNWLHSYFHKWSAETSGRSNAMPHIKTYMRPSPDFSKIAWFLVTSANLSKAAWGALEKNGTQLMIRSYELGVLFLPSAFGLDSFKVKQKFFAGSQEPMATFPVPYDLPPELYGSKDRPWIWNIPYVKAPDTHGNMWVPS
#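 E. coli-derived human Tdp1, 1 nM final. Cpd preinc 15 min RT; substrate 15 nM final, 5 min RT; AS bead mix 10 ug/ml final, 10 min RT. Signal loss = tyrosine-FITC cleavage. No-enzyme wells = max signal.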
# Starred values were filed as active, the others as inactive; ? = inconclusive; / = no result given; [ ] = another dose, or the depositor's remark. Unless noted, calls follow the shape of the dose curve; as a rule, active = well fitted curve in the direction sought with a large enough effect; inconclusive = small, poorly fitted or top-dose-only effect, or another doubt; inactive = no such curve, though single readings can be large; an effect the other way counts as inactive or inconclusive.
SMILES,TDP1 cell noCPT,DT40 TDP1 CPT,TGFb inhibitor,HepG2 tox,IL-1B inflam inh,TDP1 inh
CC1CCC(NC(=O)CCc2cn(Cc3ccc(F)cc3)c3ccccc23)CC1 (centres undefined),?,?,?,-8.4%,/,-2.6%
O=C(/C=C/c1cn(CC(O)CN2CCCCCC2)c2ccccc12)c1cccs1 (centres undefined),?,?,14.9%,-10.0%,-107.0*,3.5%
COc1ccccc1CNC(=O)CSc1ncc2c(n1)-c1ccccc1N(Cc1ccc(C)cc1)S2(=O)=O,11.6µM*,?,15.5%,-4.5%,/,1.8%
Cc1ccc(Cn2c(=O)n(-c3cc(C)cc(C)c3)c(=O)c3oc4ccccc4c32)cc1,23.1µM*,?,1.1%,-5.4%,/,0.0%
O=C(CN1C(=O)c2ccccc2Sc2ncccc21)Nc1cccc(C(F)(F)F)c1,?,18.4µM*,-16.5%,-31.5%,/,2.6%
Nc1ccc(F)cc1F,/,/,/,/,/,14.9%
Cc1ccc(NC2=NCC(Cc3ccc(Br)cc3)S2)cc1 (centres undefined),?,?,?,-67.0%,-96.2*,0.0%
COc1ccc(-n2c(-c3ccc(C)cc3)cc3c2CC(C)(C)CC3=O)cc1Cl,5.1%,-15.6%,5.2%,-4.8%,/,5.8%
Cc1cc(C)cc(N2CC(O)=C(c3nc4ccccc4c(=O)[nH]3)C2=N)c1,9.2µM*,13µM*,-21.5%,-8.0%,47.8,2.8%
Cc1ccccc1-c1nc(NCC2CC2)nc2ccsc12,?,23.1µM*,0.4%,-27.2%,-0.5,/
COc1cccc(-c2nc(Oc3cc(C)cc(C)c3)c3ccccc3n2)c1O,/,/,/,/,/,-4.1%
COc1cccc(N2CC(O)=C(c3nc4ccccc4c(=O)[nH]3)C2=N)c1,1.16µM*,1.46µM*,-20.9%,-7.4%,3.6,11.6%
C/C(=N\NC(=O)c1c(Cl)c(C)nn1C)c1cccc(NC(=O)COc2ccc(Cl)cc2)c1,16.4µM*,?,3.1%,-19.0%,-12.2,6.5%
NC(=O)COC(=O)c1c2c(nc3ccccc13)CCC2,-9.4%,2.5%,-14.7%,-13.7%,24.5,-2.9%
Cc1cccc(C)c1OC(=O)CSc1nnc(-c2cccs2)o1,3.6%,0.5%,?,-20.6%,/,5.7%
COc1ccc(/C=C\C(=O)CC(O)(c2ccccc2)C(F)(F)F)cc1 (centres undefined),14.6µM*,16.4µM*,?,-100.1%,-74.2*,-0.7%
CN1CCN(/N=C/c2ccc(-c3ccccc3)cc2)CC1,?,?,6.1%,-21.3%,-55.4*,10.3%
COc1ccc(OC)c(C(=O)COC(=O)C(CCSC)NC(=O)COc2ccccc2)c1 (centres undefined),-14.8%,-23.5%,-7.3%,-7.8%,-17.1,/
CNS(=O)(=O)c1cccc(C(=O)NCC2(N3CCCCC3)CCCCC2)c1,3.0%,-15.8%,28.4%,2.2%,-1.3,50.1µM*
COc1ccc(NC(=O)/C(=C\c2ccccc2)NC(=O)c2ccco2)cc1,14.1%,3.9%,-4.3%,-18.3%,?,4.4%[0.0935 µM]
Cc1ccc(C(=O)N2CCN(c3ccccc3)CC2)cc1C,-16.6%,-10.3%,23.9%,-3.6%,-1.4,4.7%
CCc1cc2c(=O)n(Cc3ccco3)c(SCC(=O)NCC3CCCO3)nc2s1 (centres undefined),16.4µM*,14.6µM*,-10.4%,-19.1%,-6.1,10.3%
CN(Cc1ccccc1)C(=O)c1ccc(NC(=O)C2CCCN(C(=O)OC(C)(C)C)C2)cc1 (centres undefined),18.4µM*,?,?,-16.5%,17.1,1.3%
CC1CCCCN1CCNC(=O)c1ccc2c(c1)N(Cc1ccccc1F)C(=O)c1ccccc1S2=O (centres undefined),2.0%,-18.0%,-28.8%,-21.3%,0.0,4.2%
Cc1cc(N2CCCCC2)nc(SCC(=O)c2ccccc2)n1,11.6µM*,?,-26.2%,-28.4%,-26.9,5.8%
SMILES,TDP1 cell noCPT,DT40 TDP1 CPT,TGFb inhibitor,HepG2 tox,IL-1B inflam inh,TDP1 inh
CC(C)c1cccc(-c2csc(C(O)c3ccco3)n2)c1 (centres undefined),?,?,38.9%,14.1%,13.5,/
Cc1ccc(C)c(S(=O)(=O)N2CCN(C(=O)CN3C(=O)C4CC=CCC4C3=O)CC2)c1 (centres undefined),-23.5%,-20.9%,4.7%,7.1%,5.7,1.3%[0.505 µM]
N/C(=N\OC(=O)c1ccc(Cl)cc1)c1ccccn1,-3.6%,-8.8%,5.8%,-59.3%,-23.0,2.9%
C#CCOc1c(Br)cc(C2C(C(=O)OC)=C(C)NC3=C2C(=O)c2ccccc23)cc1OCC (centres undefined),5.8µM*,?,-20.2%,-0.1%,/,/
O=C(COc1ccc2c(c1)oc(=O)c1ccccc12)NCCN1CCOCC1,-0.5%,28.6%,-1.6%,0.3%,-4.6,0.1%
O=C(NC1CCCC1)c1ccc(CSc2nc3cccnc3n2Cc2ccccc2F)cc1,20.6µM*,?,?,-35.8%,/,1.2%
CCOC(=O)N1CCN(CC(=O)Nc2ccc(Oc3ccccc3)cc2)CC1,?,?,-10.3%,-18.3%,-63.8*,-1.0%

# Assay outcomes as filed in PubChem BioAssay.
